This passage reports Percent Effect results from ChEMBL document CHEMBL3988442, “University of Dundee, Small-Polar-MMV Screening Library” (2021).

Holding throughout (parameters): scale not given: direction of the effect not stated beside the values
In assay [1] the target is Protein translocase subunit SecA (Escherichia coli (strain K12)) (UniProt P10408). The experiment in a line: Assay to Identify E. coli SecA ATPase Inhibitors. The format is functional. Conditions: 30 µM.
Assay [2] has as its target T1, Ubiquitin-activating enzyme e1, putative (Leishmania donovani (strain BPK282A1)) (UniProt E9BSI1).
T1 sequence (whole entry): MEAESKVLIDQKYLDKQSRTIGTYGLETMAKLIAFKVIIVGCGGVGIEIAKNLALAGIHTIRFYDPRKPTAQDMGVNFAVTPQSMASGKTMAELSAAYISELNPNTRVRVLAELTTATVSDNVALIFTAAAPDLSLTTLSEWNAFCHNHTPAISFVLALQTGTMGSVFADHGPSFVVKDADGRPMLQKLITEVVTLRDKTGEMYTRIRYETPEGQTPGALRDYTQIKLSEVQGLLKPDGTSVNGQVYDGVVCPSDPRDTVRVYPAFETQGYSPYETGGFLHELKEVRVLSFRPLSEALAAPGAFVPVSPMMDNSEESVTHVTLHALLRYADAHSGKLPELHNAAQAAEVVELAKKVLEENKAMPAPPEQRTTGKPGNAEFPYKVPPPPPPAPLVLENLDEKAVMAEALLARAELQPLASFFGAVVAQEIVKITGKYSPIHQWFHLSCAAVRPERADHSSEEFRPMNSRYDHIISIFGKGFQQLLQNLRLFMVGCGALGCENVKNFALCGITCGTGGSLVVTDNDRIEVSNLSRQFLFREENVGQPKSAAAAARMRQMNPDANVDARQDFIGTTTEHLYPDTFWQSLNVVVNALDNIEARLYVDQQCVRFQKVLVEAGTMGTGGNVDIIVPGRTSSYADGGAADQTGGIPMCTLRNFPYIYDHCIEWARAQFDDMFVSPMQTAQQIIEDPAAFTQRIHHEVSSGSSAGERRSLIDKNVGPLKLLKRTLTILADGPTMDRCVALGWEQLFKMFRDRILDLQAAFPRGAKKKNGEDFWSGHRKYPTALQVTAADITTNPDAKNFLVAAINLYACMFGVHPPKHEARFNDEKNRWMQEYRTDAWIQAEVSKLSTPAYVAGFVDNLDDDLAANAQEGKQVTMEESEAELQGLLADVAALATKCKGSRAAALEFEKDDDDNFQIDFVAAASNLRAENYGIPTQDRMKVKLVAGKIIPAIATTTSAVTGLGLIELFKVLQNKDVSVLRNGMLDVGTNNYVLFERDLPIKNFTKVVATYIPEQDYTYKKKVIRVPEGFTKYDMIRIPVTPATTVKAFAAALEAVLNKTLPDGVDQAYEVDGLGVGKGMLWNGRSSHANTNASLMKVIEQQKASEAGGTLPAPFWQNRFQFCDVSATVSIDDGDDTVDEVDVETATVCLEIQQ
The experiment in a line: Leishmania donovani Ubiquitin Activating Enzyme (LdE1). It counts as functional. The note with it: 30 µM.

Assay [3] concerns the target Sialic acid-binding Ig-like lectin 9 (Homo sapiens) (UniProt Q9Y336). The experiment in a line: Hs-Siglec9 ALPHAscreen SOP 20170721. Conditions: 10 µM. For orientation: Alpha assays give light when donor and acceptor beads are brought close together.
Assay [4] deals with Trypanosoma cruzi. The experiment in a line: Trypanosoma cruzi phosphomannomutase and mannose-1-phosphate guanylyltransferase assay. The format is functional. The note with it: 10 µM.
Assay [5] concerns the target T2, Arginase-2, mitochondrial (Homo sapiens) (UniProt P78540).
T2 sequence (whole entry): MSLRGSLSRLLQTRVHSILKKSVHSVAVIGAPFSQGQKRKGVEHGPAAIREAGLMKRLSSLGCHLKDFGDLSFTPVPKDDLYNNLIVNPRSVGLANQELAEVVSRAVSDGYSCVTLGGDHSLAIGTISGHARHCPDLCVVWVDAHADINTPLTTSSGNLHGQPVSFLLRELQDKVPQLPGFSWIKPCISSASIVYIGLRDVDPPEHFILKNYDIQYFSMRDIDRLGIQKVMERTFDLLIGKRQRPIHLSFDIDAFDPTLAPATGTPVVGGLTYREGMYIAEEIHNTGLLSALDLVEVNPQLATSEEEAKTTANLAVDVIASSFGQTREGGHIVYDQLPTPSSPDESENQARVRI
The assay is described as follows: in vitro enzyme assay to detect the production of urea directly proportional to the activity of Arginase II. Note: in the data most compounds retested in dose-response had high values. It counts as functional. The note with it: 33.3 µM.

In assay [6] the target is T3, Proteasome subunit beta (Trypanosoma cruzi) (UniProt O96673).
T3 sequence (whole entry): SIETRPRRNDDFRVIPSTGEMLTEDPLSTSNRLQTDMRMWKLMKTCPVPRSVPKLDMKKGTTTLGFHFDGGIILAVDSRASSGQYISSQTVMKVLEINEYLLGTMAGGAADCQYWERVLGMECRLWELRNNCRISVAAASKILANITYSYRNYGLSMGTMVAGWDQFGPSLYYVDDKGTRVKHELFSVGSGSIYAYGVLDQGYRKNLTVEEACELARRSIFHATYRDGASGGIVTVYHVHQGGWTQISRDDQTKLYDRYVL
The assay is described as follows: Trypanosoma cruzi proteasome chymotrypsin-like activity (TcProtChymo) assay. Note: in the data most compounds retested in dose-response had high values. It counts as functional. The note with it: 9.37 µM.

For assay [7], the species on record is Homo sapiens. The experiment in a line: To identify inhibition of the IFN signalling (Jak-Stat) pathway via expression of an eGFP reporter gene under the control of an IFN-stimulated response element (ISRE) containing MxA promoter. It counts as functional. The note with it: 30 µM. (Reporter assays use an easily measured gene product as a stand-in for the process of interest.)

Assay [8] concerns the target T4, Tyrosyl-tRNA synthetase, putative (Trypanosoma cruzi (strain CL Brener)) (UniProt Q4DSP6).
T4 sequence (whole entry): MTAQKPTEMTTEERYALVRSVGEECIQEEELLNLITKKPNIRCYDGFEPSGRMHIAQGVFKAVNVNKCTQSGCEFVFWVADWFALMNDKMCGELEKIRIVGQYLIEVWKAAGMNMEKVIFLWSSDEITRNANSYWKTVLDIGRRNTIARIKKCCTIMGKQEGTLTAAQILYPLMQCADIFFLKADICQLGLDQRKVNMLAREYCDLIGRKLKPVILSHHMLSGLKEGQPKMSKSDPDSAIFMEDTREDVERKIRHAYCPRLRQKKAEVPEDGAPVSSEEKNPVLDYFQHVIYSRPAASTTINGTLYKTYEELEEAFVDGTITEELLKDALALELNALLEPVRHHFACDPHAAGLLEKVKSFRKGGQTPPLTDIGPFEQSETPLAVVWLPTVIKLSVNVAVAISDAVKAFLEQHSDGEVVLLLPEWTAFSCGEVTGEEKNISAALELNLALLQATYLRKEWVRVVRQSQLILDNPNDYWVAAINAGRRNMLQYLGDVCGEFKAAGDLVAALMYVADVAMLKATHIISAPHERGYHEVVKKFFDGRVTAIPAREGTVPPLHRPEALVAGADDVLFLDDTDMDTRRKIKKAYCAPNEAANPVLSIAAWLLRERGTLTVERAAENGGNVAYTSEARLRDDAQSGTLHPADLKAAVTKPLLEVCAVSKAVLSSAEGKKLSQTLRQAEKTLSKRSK
The experiment in a line: Trypanosoma cruzi tyrosyl tRNA synthetase (TcYRS) _High Tyrosine SOP. Note: in the data most compounds retested in dose-response had high values. Conditions: 30 µM. It counts as functional.

Assay [9] concerns the target T4, Tyrosyl-tRNA synthetase, putative (Trypanosoma cruzi (strain CL Brener)). The experiment in a line: Trypanosoma cruzi tyrosyl tRNA synthetase (TcYRS) SOP. The format is functional. The note with it: 30 µM.
In assay [10] the target is Chromo domain-containing protein 1 (Saccharomyces cerevisiae (strain ATCC 204508 / S288c) (Baker's yeast)) (UniProt P32657). The experiment in a line: ScCHD-1 Enzyme Inhibition Assay. Note: in the data most compounds retested in dose-response had high values. It counts as functional. The note with it: 30 µM.

For part of these data: Results with a measured potency or affinity are listed apart.

Sequence of Chromo domain-containing protein 1 (Saccharomyces cerevisiae (strain ATCC 204508 / S288c) (Baker's yeast)) (P32657 whole entry, the tested form may be a part): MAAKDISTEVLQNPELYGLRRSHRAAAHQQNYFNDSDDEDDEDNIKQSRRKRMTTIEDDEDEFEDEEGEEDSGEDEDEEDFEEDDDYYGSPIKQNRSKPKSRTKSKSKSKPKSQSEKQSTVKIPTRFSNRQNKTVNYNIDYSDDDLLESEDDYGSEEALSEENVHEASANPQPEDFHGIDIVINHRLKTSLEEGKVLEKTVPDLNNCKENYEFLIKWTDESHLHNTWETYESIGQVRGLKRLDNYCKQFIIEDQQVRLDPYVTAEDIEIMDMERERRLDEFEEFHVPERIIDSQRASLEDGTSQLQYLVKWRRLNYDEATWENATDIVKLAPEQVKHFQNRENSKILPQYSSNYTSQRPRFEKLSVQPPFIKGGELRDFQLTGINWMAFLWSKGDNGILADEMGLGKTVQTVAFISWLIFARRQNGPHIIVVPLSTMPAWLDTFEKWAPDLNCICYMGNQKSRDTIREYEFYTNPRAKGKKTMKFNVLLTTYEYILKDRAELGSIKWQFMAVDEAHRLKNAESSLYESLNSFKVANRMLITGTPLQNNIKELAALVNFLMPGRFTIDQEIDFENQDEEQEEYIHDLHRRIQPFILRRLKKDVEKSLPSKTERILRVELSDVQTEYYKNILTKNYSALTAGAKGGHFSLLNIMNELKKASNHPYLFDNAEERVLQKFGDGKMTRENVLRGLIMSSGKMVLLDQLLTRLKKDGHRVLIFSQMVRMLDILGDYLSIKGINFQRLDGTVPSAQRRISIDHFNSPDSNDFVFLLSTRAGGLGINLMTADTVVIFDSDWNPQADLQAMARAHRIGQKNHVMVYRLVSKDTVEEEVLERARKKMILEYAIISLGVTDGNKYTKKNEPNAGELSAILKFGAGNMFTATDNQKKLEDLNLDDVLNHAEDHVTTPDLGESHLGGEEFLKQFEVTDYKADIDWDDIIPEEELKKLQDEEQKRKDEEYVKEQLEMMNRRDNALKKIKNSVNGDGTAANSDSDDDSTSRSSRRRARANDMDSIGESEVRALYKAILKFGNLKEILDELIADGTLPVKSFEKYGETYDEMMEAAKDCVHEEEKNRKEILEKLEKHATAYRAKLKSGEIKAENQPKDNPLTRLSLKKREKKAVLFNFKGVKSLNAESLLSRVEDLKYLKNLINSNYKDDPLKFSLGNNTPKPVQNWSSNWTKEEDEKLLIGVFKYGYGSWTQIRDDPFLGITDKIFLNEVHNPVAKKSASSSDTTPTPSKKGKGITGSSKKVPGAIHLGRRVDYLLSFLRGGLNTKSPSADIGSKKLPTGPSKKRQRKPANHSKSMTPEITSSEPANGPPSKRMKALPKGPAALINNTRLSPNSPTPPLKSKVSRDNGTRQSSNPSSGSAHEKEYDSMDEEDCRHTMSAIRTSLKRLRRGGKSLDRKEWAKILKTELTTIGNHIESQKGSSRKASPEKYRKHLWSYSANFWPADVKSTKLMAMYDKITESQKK
Sequence of Sialic acid-binding Ig-like lectin 9 (Homo sapiens) (Q9Y336 whole entry): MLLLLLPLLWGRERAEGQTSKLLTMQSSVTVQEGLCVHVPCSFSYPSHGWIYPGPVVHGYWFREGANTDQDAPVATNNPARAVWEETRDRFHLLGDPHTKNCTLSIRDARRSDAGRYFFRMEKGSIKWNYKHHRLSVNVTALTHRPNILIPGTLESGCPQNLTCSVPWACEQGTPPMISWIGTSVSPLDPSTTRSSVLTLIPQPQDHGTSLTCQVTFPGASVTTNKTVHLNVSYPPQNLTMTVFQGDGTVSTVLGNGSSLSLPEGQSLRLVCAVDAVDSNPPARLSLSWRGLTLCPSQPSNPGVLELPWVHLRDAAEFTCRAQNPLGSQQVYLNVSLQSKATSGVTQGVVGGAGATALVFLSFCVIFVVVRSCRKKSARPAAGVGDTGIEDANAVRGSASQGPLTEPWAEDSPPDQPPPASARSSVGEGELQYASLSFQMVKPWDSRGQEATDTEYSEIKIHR
Sequence of Protein translocase subunit SecA (Escherichia coli (strain K12)) (P10408 whole entry): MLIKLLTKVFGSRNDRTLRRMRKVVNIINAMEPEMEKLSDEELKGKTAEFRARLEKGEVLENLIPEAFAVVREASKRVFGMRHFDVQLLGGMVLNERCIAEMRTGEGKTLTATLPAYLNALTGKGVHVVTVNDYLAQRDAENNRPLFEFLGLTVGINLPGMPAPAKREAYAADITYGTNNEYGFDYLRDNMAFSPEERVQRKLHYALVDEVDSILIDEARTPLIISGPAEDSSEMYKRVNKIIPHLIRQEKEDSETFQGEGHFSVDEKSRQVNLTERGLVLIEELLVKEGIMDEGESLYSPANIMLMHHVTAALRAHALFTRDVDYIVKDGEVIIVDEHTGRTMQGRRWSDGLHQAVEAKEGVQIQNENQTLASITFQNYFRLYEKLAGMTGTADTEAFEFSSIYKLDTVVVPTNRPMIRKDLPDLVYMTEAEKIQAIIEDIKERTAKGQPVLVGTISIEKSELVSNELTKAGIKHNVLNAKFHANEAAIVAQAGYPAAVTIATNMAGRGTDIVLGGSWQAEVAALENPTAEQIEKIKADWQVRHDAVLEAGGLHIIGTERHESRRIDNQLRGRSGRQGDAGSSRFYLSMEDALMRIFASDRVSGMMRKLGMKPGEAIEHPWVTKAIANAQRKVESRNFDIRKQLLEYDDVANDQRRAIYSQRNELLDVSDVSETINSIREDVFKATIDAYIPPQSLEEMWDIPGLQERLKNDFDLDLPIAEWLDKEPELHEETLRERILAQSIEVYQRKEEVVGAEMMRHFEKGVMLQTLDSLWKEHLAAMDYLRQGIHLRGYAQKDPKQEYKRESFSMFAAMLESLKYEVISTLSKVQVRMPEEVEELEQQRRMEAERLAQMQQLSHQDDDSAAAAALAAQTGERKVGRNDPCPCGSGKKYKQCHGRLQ

On to `Cc1c[nH]nc1C1CCCCN1C(=O)Cn1cc(Cl)cn1` (stereo not given), for which the Percent Effect in [1] was -0.928%; in [2] it was 14.7%; in assay [3] it was -3.24%; in [4], -2.96%; in [5], 3.1%; in [6] it was 15.1%. For the same molecule, the Percent Effect was 7.7% in [7], 3.17% in [8], 10% in [9] and -20.3% in [10].
Consider `COc1cc(N2CCCC(c3nccn3CCN(C)C)C2)nc(N)n1` (stereo not given), for which the Percent Effect in assay [1] is -9.14%; in [2], 2.7%; in [3], 4.84%; in assay [4] it was 3.59%; in assay [5] it was 4.54%; in assay [6], 4.62%. Also, the Percent Effect amounted to 5.13% in assay [7], 7.98% in [8], 17.1% in assay [9] and 11.6% in assay [10].
For `Cc1cccc(C(=O)N2C[C@@H](OCc3cccnc3)[C@H]3OCCC[C@@H]32)n1`, the Percent Effect is -3.43% in assay [1]; 11.7% in assay [2]; -6.23% in assay [3]; 4.77% in assay [4]; -4.45% in assay [5]; 21.6% in assay [6]. Further, the Percent Effect came to 5.3% in assay [7], 8.95% in assay [8], 7.69% in assay [9] and 112% in assay [10].
`CC(C)c1noc(CCCC(=O)NC2CCS(=O)(=O)C2)n1` (stereo not given): the Percent Effect in assay [1] is -0.362%; in assay [2], 13.3%; in [3] it was -4.53%; in assay [4], 2.01%; in assay [5], -7.98%; in [6], 12.6%. Further, the Percent Effect in [7] was 8.49%; in [8], 5.79%; in assay [9] it was 15.4%; in assay [10], -11%.
Turning to `CC(NC(=O)N1CCN(c2ccccc2)CC1)c1nncn1C` (stereo not given), the Percent Effect in assay [1] is 1.88%; in [2], 10.7%; in assay [3], -3.63%; in [4], -2.81%; in assay [5], 7.54%; in assay [6], 11.4%. Further, the Percent Effect in assay [7] is 13.4%; in assay [8], 3.68%; in assay [9], 5.13%; in assay [10], -13.8%.
For the molecule `c1nc2n(n1)CC(NCc1csc(-c3ccsc3)n1)CC2` (stereo not given), the Percent Effect in assay [1] is -1.39%; in [2], 7.69%; in assay [3] it was -4.25%; in assay [4] it was 1.97%; in [5] it was 9.43%; in [6], 2.3%. Also, the Percent Effect in [7] is 6.22%; in [8], 9.09%; in assay [9], 20.5%; in assay [10], -0.275%.
As for `O=C1CC(c2cccc(O)c2)c2sc(C(=O)O)c(-c3ccccc3)c2N1` (stereo not given), the Percent Effect in assay [1] was 7.88%; in [2] it was -10.8%; in assay [3], -0.96%; in assay [4], -8.24%; in assay [5], -10.1%; in assay [6], 13%. Further, the Percent Effect in assay [7] is 31.3%; in [8], -9.04%; in assay [9], -2.44%; in assay [10], -0.195%.
Take `O=C(Nc1nnc(C2CC2)s1)NC1CCN(Cc2ccccc2)C1` (stereo not given): the Percent Effect was -5.17% in [1]; 12.8% in assay [2]; -8.9% in assay [3]; -2.35% in assay [4]; 0.82% in [5]; 4.01% in [6]. In addition, the Percent Effect is 43.6% in assay [7], 0.478% in assay [8], 10.8% in assay [9] and -0.956% in assay [10].
Take `O=S(=O)(CCCN1CCCC1Cn1cccn1)c1ccccc1` (stereo not given): the Percent Effect is -5.34% in assay [1]; 7.79% in assay [2]; 19.1% in assay [3]; -2.24% in [4]; -0.205% in [5]; 7.19% in assay [6]. The Percent Effect in [7] is 2.19%; in assay [8] it was 6.86%; in assay [9], 16.5%; in assay [10] it was -5.4%.
For `COc1ncccc1C(=O)N1CCn2c(COCC3CC3)cnc2C1C` (stereo not given), the Percent Effect is -3.37% in assay [1]; 3.9% in assay [2]; -3.01% in assay [3]; 1.07% in assay [4]; -1.62% in assay [5]; 8.21% in assay [6]. In addition, the Percent Effect in [7] was -16%; in assay [8], 4.74%; in assay [9], 7.69%; in assay [10], 1.11%.
`CC(=O)N1N=C(c2ccccc2)OC1C(=O)NCCC1=CCCCC1` (stereo not given): the Percent Effect in assay [1] was 1.88%; in assay [2], 12%; in assay [3], -5.04%; in assay [4], -0.986%; in assay [5], 2.21%; in [6], 7.55%. The Percent Effect in assay [7] is 26.2%; in [8], -1.06%; in assay [9] it was 5%; in assay [10] it was -32.1%.
Regarding `Cn1cnnc1C1CCCN(C(=O)c2cc(Cl)c3c(c2)OCO3)C1` (stereo not given), the Percent Effect in assay [1] is -2.96%; in assay [2] it was 5.33%; in assay [3], 2.45%; in assay [4], -5.02%; in assay [5], 2.22%; in assay [6] it was 8.57%. Moreover, the Percent Effect is 4.91% in assay [7], 0.526% in assay [8], 10.3% in [9] and -5.32% in assay [10].
